TRHR enhancer – TRH receptor (human) allosteric enhancement. P34981. 0.66% of 360,000 active. enhancement, % at 2 µM. TRHR cells, fluo-8 calcium fluorescence, EC20 TRH enhancement; in the data active means enhancement above about 30%
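Enhancer read-out: after compound pinning and an initial kinetic agonist-mode read, an EC20 of TRH (10 nM final) was injected and fluo-8 calcium signal (Ex 480/Em 530) followed at 1 s/cycle for 100 cycles in TRHR-expressing cells.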
D1 PAM – enhances dopamine response at the human D1 receptor. HEK293 TREx D1 cells, calcium flux, dopamine EC20 potentiation. potentiation, % at 10 µM. 0.036% of 360,000 active; in the data active means potentiation above about 30%
Target sequence (P21728 whole entry, looked up): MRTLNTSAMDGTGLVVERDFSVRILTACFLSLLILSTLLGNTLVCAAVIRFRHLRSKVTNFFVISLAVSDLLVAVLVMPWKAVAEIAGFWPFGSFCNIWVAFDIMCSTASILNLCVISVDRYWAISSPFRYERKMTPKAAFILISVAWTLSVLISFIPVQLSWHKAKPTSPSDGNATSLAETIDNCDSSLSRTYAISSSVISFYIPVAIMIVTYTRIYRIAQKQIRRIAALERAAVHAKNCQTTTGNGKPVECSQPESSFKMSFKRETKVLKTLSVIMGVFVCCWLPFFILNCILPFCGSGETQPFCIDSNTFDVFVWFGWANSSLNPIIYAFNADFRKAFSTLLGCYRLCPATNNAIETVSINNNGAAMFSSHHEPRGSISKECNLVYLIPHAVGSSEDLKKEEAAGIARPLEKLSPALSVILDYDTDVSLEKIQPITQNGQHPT
TRHR agonist – activates the human TRH receptor; TRHR cells, calcium flux fluo-8, FDSS agonist mode; activation, % at 2 µM; 0.18% of 360,000 active; AID 493084
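Read-out: compound-evoked intracellular calcium rise in TRHR cells, fluo-8 dye, kinetic FDSS fluorescence at 1 s/cycle following a 10-cycle baseline. Cells cultured overnight before dye loading (30 min–1.5 h, RT).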
D1 antag – blocks dopamine activation of the human D1 receptor; P21728; HEK293 TREx D1 cells, calcium flux, dopamine EC80; hits give low values; activity change, negative = inhibition, % at 10 µM; 3.2% of 360,000 active; AID 504652; in the data active means activity change below about -30%
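Using tetracycline-induced force-coupled D1 Hek293 cells and a calcium dye, signals were followed for 180 s after compound, then for 180 s after EC80 dopamine, to detect inhibitors.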
Epigenetic reg – epigenetic control regulation, reporter derepression | murine LDR cells, GFP reporter derepression, 30 h | Potency, µM (highest dose often 53.9 µM), actives largely listed as activators | 0.2% of 280,000 active; active means well fitted activation curve with a large enough effect; inconclusive means small, poorly fitted or top-dose-only effect; further: nearly all actives have a fitted effect of over 60% in size
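Derepression of a silenced CMV-GFP reporter in murine LDR cells is scored by enumerating GFP-positive cells with a laser-scanning microplate cytometer after 30 hours of treatment at 37 C.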
D1 ag – human D1 receptor agonism. 1% of 360,000 active. P21728. HEK293 T-REx D1 cells, calcium flux, agonist mode. activation, % at 2 µM
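Inducible HEK293 T-REx D1 cells, force-coupled to calcium signalling, were plated at 4000 cells/well with tetracycline and held overnight at 30 C. After no-wash calcium dye loading, compound-evoked calcium rise over 180 s flagged agonists.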
Each line names hits and unclear results; the compound was inactive in the other large screens. This is a sample that favours compounds with a hit; in the whole collection about 4.6% have one here. Unless noted, no stated cut-off is given here; in the data, active means activation above about 30%; inactive means the rest.

CCc1ccc(NC(=O)C(NS(=O)(=O)c2cccs2)C(C)C)cc1 (centres undefined)	none
CC(=O)Nc1cc[n+](C(C)C(=O)c2ccc(Cl)cc2)cc1 (centres undefined)	none
Cc1ccc(Cn2c(C)nc3ccc([N+](=O)[O-])cc3c2=O)cc1	none (no result: Epigenetic reg)
COc1ccc(NCc2nnc(SCC(=O)Nc3nc(-c4ccccc4)cs3)n2-c2ccccc2)cc1	D1 antag -60
CCc1ccc(NC(=O)CSc2nc3c(c(=O)[nH]2)CN(Cc2ccc(C)cc2)CC3)cc1	none
Cc1ccc(C(=O)OCC(=O)Nc2cc(S(=O)(=O)N3CCOCC3)ccc2C)cc1	none
Oc1ccc(C[C@@H]2CNCCN2CC2CCCCC2)cc1	none (no result: Epigenetic reg)
O=C(N/N=C/c1cccs1)c1cccc(NC(=O)c2ccccc2Cl)c1	none
Clc1ccc2c(c1)C(N1CCNCC1)Cc1ccccc1S2 (centres undefined)	D1 antag -86
COc1ccccc1OCC(=O)/C=C1/N(C)c2ccccc2C1(C)C	D1 antag -49, D1 ag 32
O=C(NCCN1CCN(c2ccccc2F)CC1)C1COc2ccccc2C1 (centres undefined)	D1 antag -57
CCOc1ccccc1NC(=O)Cn1ncc2c([nH]c3ccccc32)c1=O	D1 antag -30
CNC(=O)c1ccc2c(c1)nnn2C	D1 antag -87
CNc1nc(-c2ccc3c(c2)CCN3C(=O)c2ccccc2F)c(C)s1	none
COc1ccc(-c2csc(NC(=O)c3cccc(S(=O)(=O)N4CCN(C)CC4)c3)n2)cc1	D1 antag -48
CC(=O)Nc1cccc(NC(=O)CCn2c(=O)sc3ccccc32)c1	D1 antag -90
COc1ccc(NS(=O)(=O)c2ccc3c(c2)CC(C)N3C(C)=O)c(OC)c1 (centres undefined)	none
Cc1ccc2[nH]c(=O)c(CN(Cc3nnnn3Cc3ccccc3)C3CCCC3)cc2c1	TRHR enhancer 32.6
COc1cc(/C=C(\C#N)c2nc3ccccc3o2)ccc1O	TRHR agonist 78, Epigenetic reg 2.2µM, D1 ag 332
CCOc1ccc2nc(-c3ccccc3)nc(SCC(=O)OC)c2c1	none (no result: Epigenetic reg)
Oc1ccccc1Nc1nc2ccccc2n2nnnc12	Epigenetic reg 13µM, D1 ag 42
COc1ccccc1NC(=O)Cn1c([N+](=O)[O-])cnc1C	none (no result: Epigenetic reg)
COC(=O)c1ccccc1NC(=O)Cn1c(=O)n(-c2ccc(C)cc2)c(=O)c2ccccc21	none
CCOc1ccc(OCC)c(NC(=O)C2CCCN(S(=O)(=O)c3cc(Br)cc4c3N(C(=O)CC)CC4)C2)c1 (centres undefined)	none
Cc1ccc(S(=O)(=O)N2CCCN(S(=O)(=O)c3ccc(C)cc3)CC2)cc1	D1 antag -34.4
O=C(CC1C(=O)NCCN1Cc1c(F)cccc1Cl)NCCCN1CCCC1=O (centres undefined)	D1 antag -39 (no result: Epigenetic reg)
COC(=O)[C@H](Cc1ccccc1)NC(=O)c1cc(COc2c(F)cccc2F)on1	D1 ag 31 (no result: Epigenetic reg)
CN1CCC(N(C)CC(O)c2ccccc2)CC1 (centres undefined)	none
CCN(CC)c1ccc(C(=O)NCc2nc3cccnc3n2Cc2ccc(C)cc2)cc1	none
CC(=O)Nc1ccc(S(=O)(=O)Nc2ccccc2N2CCOCC2)cc1	TRHR enhancer 34 (no result: Epigenetic reg)
COc1ccc(-c2noc(CSCC(=O)Nc3cc(OC)c(OC)c(OC)c3)n2)cc1OC	none
O=C(CC1C(=O)NCCN1CCCc1ccccc1)NCCc1ccccc1F (centres undefined)	D1 ag 34 (no result: Epigenetic reg)
COc1cnc(-c2ccccn2)nc1Sc1ccccc1Cl	D1 ag 32
CCc1cc2c(nc1CC)CCN(CC/C(C)=N/OC[C@@H](O)COCc1ccco1)C2	none (no result: TRHR enhancer, D1 PAM, TRHR agonist, D1 antag, D1 ag)
O=C(NC1CCN(Cc2ccc(Cl)cc2Cl)CC1)c1ccccc1	D1 antag -75.9 (no result: Epigenetic reg)
Cc1ccc(CNC(=O)CN2C(=O)CSc3ccc(S(=O)(=O)N(C)C)cc32)cc1	none
Cc1cccc(OCC(=O)Nc2ccc3c(c2)nc(CCN2CCN(c4ccccn4)CC2)n3C)c1	D1 antag -31 (no result: Epigenetic reg)
COc1ccc2nc(SCC(=O)N(C)CC(=O)Nc3ccc(F)cc3)[nH]c2c1	TRHR enhancer 36 (no result: Epigenetic reg)
CCN1CCN(C(=O)c2c(C)nn(-c3ccc(F)cc3)c2-n2cccc2)CC1	none
CCCCN(C)c1nc2c(S(=O)(=O)c3ccc(CC)cc3)nnn2c2ccc(Cl)cc12	none
CC(=O)N1CCCc2cc(S(=O)(=O)N(C)CC(=O)Nc3ccc(F)c(Cl)c3)ccc21	none
COc1cccc(CNS(=O)(=O)c2cc3c4c(c2)CCC(=O)N4CCC3)c1	none (no result: Epigenetic reg)
CCOC(=O)c1ccccc1NC(=O)CSc1nc(=O)[nH]c2c1CCCC2	none (no result: D1 antag)
Cc1ccc(-c2nc(-c3cccs3)c(-c3cccs3)[nH]2)cc1	D1 antag -33.0
CNC(=O)c1cc2cc(OC)ccc2oc1=O	none
CC(C)CNS(=O)(=O)c1ccc(CCC(=O)N2CCN(c3ccc(F)cc3)CC2)cc1	D1 antag -32
C=CCc1cc(C=O)cc(OC)c1OCc1ccc(Cl)cc1	none
Cc1nc2ccc(S(=O)(=O)NC(C(=O)N3CCn4c3nc3ccccc34)C(C)C)cc2s1 (centres undefined)	D1 antag -54.9
Cc1ccc(S(=O)(=O)N/N=C/c2ccc(OC3CSC3)cc2)cc1	D1 ag 60.9
O=C(NCCCN1CCCC1=O)c1cccc(NS(=O)(=O)c2ccc(Br)cc2)c1	TRHR enhancer 33 (no result: Epigenetic reg)
Clc1cccc(Cl)c1CSc1nnc(-c2sccc2-n2cccc2)o1	D1 ag 50
COc1ccc(S(=O)(=O)N2CCCC(C(=O)NCc3ccccc3)C2)cc1 (centres undefined)	D1 antag -31 (no result: Epigenetic reg)
COc1ccc(NC(=O)CC2C(=O)N(c3ccc(C)cc3)C(=O)N2Cc2cccnc2)cc1 (centres undefined)	none
Cc1ccccc1Oc1ccccc1N	D1 antag -31
CC(C(=O)Nc1ccc(F)c(F)c1F)N(C)CC(=O)Nc1ccccc1Br (centres undefined)	D1 antag -31
CC(=O)Nc1ccc(S(=O)(=O)N2CCC(C(=O)NCCC(=O)Nc3nccs3)CC2)cc1	none (no result: Epigenetic reg)
Fc1ccccc1N1CCN(C2CCN(Cc3c[nH]c4ccccc34)CC2)CC1	D1 ag 46
CCCCCCCCCCCCC/C=C/[C@@H](O)[C@H](CO)NC(C)=O	none (no result: TRHR enhancer, D1 PAM, TRHR agonist, D1 antag, D1 ag)
Cc1ccc(C(=O)Nc2nc(-c3ccc(F)cc3)cs2)o1	D1 antag -48 (no result: Epigenetic reg)
CCOC(=O)NC(=O)c1cn(Nc2ncc(C(F)(F)F)cc2Cl)c(=O)[nH]c1=O	none
CCN(Cc1ccccc1)C(=O)COC(=O)c1cc(S(=O)(=O)Nc2c(C)n(C)n(-c3ccccc3)c2=O)ccc1C	none
CCN(CC)c1ccc(NC(=O)CN2CCN(c3nc(C)cc(C)n3)CC2)cc1	D1 antag -33

Screens: PubChem, National Center for Advancing Translational Sciences (NCATS)
